Targets with a hit are over-represented here; the source holds about 7,900 in all. About 0.6% of all pairs of compound and target were hits.

Chain of UniProt Q9BZL4 (Q9BZL4 whole entry, looked up): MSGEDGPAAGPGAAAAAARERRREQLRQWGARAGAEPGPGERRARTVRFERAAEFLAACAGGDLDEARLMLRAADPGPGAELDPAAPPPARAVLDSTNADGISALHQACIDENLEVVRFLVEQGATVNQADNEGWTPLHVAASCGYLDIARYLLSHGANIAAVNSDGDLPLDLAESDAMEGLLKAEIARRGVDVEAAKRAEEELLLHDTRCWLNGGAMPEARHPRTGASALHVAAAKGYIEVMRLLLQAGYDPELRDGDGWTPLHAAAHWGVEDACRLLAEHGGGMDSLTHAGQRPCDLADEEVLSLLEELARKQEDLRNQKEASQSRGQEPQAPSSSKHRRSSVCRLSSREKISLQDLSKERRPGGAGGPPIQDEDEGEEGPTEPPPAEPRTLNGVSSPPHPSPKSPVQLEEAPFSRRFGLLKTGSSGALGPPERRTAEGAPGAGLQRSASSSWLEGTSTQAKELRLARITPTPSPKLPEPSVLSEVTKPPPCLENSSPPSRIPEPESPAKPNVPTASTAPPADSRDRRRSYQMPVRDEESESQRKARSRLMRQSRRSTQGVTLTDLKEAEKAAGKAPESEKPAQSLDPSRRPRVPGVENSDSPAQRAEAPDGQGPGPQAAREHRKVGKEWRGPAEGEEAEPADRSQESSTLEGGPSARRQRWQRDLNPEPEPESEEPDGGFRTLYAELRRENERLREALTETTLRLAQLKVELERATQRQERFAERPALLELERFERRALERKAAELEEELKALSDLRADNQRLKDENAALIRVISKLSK
Chain of UniProt Q14442 (Q14442 whole entry, looked up): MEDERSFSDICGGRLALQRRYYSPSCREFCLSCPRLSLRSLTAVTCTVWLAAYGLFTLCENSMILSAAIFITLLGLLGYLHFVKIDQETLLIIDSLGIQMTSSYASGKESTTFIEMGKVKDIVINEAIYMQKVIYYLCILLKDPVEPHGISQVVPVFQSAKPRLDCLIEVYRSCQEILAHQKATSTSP
Chain of UniProt P09874 (P09874 whole entry, looked up): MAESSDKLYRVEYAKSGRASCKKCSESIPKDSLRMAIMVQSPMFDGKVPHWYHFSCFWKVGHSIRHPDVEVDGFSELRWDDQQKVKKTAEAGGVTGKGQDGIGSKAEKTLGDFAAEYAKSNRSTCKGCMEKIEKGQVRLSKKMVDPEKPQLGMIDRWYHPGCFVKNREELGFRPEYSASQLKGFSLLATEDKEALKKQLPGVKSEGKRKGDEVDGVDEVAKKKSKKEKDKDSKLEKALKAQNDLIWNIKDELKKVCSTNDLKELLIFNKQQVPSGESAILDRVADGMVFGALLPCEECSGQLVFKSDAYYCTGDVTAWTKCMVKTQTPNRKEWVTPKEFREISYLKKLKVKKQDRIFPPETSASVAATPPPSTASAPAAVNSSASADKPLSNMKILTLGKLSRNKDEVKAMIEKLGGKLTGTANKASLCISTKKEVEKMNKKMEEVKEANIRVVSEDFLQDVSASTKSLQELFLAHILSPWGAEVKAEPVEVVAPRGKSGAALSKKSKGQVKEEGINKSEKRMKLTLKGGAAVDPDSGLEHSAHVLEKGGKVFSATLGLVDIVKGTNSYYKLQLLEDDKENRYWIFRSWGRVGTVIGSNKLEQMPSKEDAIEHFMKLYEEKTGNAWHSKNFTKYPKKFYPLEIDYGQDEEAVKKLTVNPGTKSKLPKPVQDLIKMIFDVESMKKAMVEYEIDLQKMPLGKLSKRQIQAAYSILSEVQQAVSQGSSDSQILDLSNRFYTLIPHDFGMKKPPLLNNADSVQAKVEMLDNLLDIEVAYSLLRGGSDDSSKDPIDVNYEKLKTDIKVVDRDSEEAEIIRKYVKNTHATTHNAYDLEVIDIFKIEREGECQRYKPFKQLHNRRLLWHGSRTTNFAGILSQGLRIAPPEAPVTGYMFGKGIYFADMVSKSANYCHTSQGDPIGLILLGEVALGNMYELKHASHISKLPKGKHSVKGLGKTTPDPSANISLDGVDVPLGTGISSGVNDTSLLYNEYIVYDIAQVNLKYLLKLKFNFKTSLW
Chain of UniProt Q9H5K3 (Q9H5K3 whole entry, looked up): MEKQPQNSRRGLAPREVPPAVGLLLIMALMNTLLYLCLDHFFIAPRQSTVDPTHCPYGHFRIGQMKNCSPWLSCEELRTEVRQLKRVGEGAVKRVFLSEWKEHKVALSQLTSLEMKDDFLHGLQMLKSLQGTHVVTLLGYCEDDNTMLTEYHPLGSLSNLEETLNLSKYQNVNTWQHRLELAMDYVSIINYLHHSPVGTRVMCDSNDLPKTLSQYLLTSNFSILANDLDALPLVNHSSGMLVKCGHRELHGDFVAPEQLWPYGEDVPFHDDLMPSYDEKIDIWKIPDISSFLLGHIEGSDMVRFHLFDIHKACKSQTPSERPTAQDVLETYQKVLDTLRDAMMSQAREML
Chain of UniProt Q9NR22 (Q9NR22 whole entry, looked up): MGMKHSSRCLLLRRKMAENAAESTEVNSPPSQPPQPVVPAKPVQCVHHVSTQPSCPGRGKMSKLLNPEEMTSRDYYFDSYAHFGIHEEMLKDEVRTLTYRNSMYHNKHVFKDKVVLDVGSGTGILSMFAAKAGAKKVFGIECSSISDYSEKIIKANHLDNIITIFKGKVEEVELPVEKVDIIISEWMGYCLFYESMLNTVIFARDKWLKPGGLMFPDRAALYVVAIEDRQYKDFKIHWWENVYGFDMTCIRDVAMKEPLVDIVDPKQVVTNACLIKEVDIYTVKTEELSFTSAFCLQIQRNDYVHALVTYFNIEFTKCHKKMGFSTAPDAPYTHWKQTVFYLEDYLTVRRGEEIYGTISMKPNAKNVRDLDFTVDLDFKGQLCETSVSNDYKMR
Chain of UniProt P28065 (P28065 whole entry, looked up): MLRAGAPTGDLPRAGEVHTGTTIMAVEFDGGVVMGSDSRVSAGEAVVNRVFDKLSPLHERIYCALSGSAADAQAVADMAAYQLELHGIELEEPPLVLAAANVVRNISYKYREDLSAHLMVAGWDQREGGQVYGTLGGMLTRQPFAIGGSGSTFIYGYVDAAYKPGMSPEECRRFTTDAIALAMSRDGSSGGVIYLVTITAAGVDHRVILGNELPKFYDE
Chain of UniProt P14618 (P14618 whole entry, looked up): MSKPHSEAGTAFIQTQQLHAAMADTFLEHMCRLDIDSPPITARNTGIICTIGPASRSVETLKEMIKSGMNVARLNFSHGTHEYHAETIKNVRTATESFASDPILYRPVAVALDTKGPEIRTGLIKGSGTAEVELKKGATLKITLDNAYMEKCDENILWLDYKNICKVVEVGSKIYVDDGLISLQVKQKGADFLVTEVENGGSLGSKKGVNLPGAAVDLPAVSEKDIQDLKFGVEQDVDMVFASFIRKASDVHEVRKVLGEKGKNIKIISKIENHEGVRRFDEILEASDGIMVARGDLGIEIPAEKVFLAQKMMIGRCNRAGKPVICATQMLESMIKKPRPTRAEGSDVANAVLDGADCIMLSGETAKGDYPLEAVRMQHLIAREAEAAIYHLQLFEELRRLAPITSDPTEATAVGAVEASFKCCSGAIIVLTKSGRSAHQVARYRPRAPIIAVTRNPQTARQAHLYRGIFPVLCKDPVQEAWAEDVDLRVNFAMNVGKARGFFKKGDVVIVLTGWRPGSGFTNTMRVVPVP
Chain of UniProt P28070 (P28070 whole entry, looked up): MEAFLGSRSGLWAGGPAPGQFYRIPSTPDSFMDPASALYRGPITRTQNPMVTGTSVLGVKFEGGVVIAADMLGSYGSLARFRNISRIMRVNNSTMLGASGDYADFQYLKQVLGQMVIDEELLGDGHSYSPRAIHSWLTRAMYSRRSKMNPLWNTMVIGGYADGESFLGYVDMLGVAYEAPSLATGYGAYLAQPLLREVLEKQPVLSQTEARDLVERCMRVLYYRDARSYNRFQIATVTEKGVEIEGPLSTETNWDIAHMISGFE
Chain of UniProt P07205 (P07205 whole entry, looked up): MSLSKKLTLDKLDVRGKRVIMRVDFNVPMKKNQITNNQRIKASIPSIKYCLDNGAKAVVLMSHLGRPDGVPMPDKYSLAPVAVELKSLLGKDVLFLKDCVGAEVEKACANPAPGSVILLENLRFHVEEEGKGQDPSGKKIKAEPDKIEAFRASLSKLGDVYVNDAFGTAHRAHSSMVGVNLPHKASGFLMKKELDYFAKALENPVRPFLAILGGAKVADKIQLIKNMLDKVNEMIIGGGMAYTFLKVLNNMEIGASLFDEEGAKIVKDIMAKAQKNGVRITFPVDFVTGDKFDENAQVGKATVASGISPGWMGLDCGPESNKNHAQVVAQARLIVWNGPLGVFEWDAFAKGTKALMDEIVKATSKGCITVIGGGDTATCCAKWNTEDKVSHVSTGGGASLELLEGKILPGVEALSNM
Chain of UniProt Q9H307 (Q9H307 whole entry, looked up): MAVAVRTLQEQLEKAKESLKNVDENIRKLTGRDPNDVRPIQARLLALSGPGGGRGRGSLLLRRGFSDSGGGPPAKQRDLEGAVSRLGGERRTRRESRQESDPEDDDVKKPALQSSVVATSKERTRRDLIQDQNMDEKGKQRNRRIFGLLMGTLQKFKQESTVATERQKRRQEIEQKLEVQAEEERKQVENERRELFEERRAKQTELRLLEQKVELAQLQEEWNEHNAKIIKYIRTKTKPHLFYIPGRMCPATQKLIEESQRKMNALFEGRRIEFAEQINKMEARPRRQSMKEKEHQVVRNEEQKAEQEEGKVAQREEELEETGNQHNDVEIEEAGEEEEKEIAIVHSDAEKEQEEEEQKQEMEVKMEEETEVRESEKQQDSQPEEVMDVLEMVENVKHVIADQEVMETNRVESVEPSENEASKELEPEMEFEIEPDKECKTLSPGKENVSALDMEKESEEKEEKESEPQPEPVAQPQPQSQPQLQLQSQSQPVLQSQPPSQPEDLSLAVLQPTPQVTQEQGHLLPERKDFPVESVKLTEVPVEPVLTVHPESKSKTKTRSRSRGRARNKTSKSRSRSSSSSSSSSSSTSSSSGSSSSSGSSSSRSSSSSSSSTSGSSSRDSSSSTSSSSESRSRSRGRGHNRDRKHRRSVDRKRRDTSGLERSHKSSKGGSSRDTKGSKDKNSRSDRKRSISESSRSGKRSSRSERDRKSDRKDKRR

Compound in this assay: CC[C@H](C)[C@@H](C(=O)N[C@@H]([C@@H](C)O)C(=O)N[C@@H](CC(C)C)C(=O)[C@]1(CO1)C)NC(=O)[C@H]([C@@H](C)CC)N(C)C(=O)C [epoxomicin]
The assay can be described thus: log2 fold change, soluble protein after heating vs DMSO (PISA); higher = thermal stabilisation; K562 cells, 10 uM, 30 min; active = over 0.2 and 3.5 SD of the protein, either way, in both replicates (recomputed). The procedure, abridged:
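Values are thermal stability changes relative to control samples and are taken from duplicates. They are stated as log2 fold changes. Before quantification by TMTpro 16plex LC-MS/MS with equalised channel sums, K562 cells at 2×10^6 cells/mL were treated with 10 μM compound for 30 min, heated in aliquots for 3 min across 48°C-58°C, pooled, extracted in PBS with 0.5% NP-40 at 4°C, and centrifuged at 21,000xg for 90 min to give the soluble supernatant.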
With PKM isoform 2 (UniProt P14618), the log2 fold change is 0.29 (inactive).
Regarding PDIK1L (UniProt Q8N165), the log2 fold change was -0.128 (inactive).
Take POLR2C (UniProt P19387): the log2 fold change was 0.075 (inactive).
As to POLB (UniProt P06746), the log2 fold change was 0.043 (inactive).
Take PPP2R5A (UniProt Q15172): the log2 fold change is 0.067 (inactive).
As to POMK (UniProt Q9H5K3), the log2 fold change was -0.05 (inactive).
Regarding PRKAG1 isoform 3 (UniProt P54619), the log2 fold change was -0.024 (inactive).
Regarding PSMB9 (UniProt P28065), the log2 fold change was 0.049 (inactive).
Turning to PTGFRN (UniProt Q9P2B2), the log2 fold change is 0.014 (inactive).
As for PGK2 (UniProt P07205), the log2 fold change is -0.037 (inactive).
Take PIGH (UniProt Q14442): the log2 fold change was -0.128 (inactive).
For PTP4A2 (UniProt Q12974), the log2 fold change is 0.153 (inactive).
On to PNN (UniProt Q9H307), for which the log2 fold change is -0.07 (inactive).
On to PLIN2 (UniProt Q99541), for which the log2 fold change was 0.153 (inactive).
Regarding PCNX1 (UniProt Q96RV3), the log2 fold change is -0.017 (inactive).
As to POGZ (UniProt Q7Z3K3), the log2 fold change is 0.08 (inactive).
PRMT3 (UniProt O60678): the log2 fold change was 0.033 (inactive).
As for PEX16 isoform 2 (UniProt Q9Y5Y5), the log2 fold change is -0.024 (inactive).
As for PIK3CD (UniProt O00329), the log2 fold change was -0.076 (inactive).
For PPP1R12C (UniProt Q9BZL4), the log2 fold change was -0.102 (inactive).
As to POLR2M (UniProt Q6EEV4), the log2 fold change is 0.154 (inactive).
With PSMB4 (UniProt P28070), the log2 fold change is -0.202 (inactive).
Take PDPK1 (UniProt O15530): the log2 fold change is 0.055 (inactive).
On to PHKA1 (UniProt P46020), for which the log2 fold change was -0.039 (inactive).
With POLR2E (UniProt P19388), the log2 fold change is 0.065 (inactive).
PRMT8 (UniProt Q9NR22): the log2 fold change is 0.017 (inactive).
Turning to PRKAR2A (UniProt P13861), the log2 fold change is -0.031 (inactive).
In the case of PHC3 isoform 7 (UniProt Q8NDX5), the log2 fold change is 0.254 (inactive).
With PATL1 (UniProt Q86TB9), the log2 fold change is -0.041 (inactive).
For PARP1 (UniProt P09874) the value was 0.1 (inactive); for PHLDB1 isoform 2 (UniProt Q86UU1), 0.061 (inactive).
With QRICH1 (UniProt Q2TAL8), the log2 fold change was 0.027 (inactive).
The figure for PEA15 isoform 2 (UniProt Q15121) is 0 (inactive).

The values above are taken from the supplement of paper PMC10849652.
